# Data taken from ChEMBL document CHEMBL3988442, “University of Dundee, Small-Polar-MMV Screening Library” (2021).
# Screen size: about 69,000 compounds; about 1,000 (1.4%) showed an effect of 50% or more. This is one part of a sample in which strong results are shown more often than they occur.
# Tested on: Leishmania donovani
# Assay: Leishmania intramacrophage assay
# Type: functional, organism-based
# Set-up: scale not given: in the data most compounds retested in dose-response had high values
smiles,measurement,setting,value
CN1C[C@@H](N)C[C@H]1C(=O)N1CCC(Cc2ccc(F)cc2)CC1,Percent Effect,"30.3 µM, […]",8.715%
Cc1nc[nH]c1C(=O)N1CC[C@@H](NC(=O)c2ccccn2)[C@H](O)C1,Percent Effect,"30.3 µM, […]",11.08%
COCC1CC2(CCN(Cc3nccn3C)CC2)CN1c1ncccn1.O=C(O)C(F)(F)F (configuration not stated),Percent Effect,"30.3 µM, […]",11.88%
CC(=O)c1c(C)nn(CC(=O)N2CCCC2c2ccc(C(N)=O)s2)c1C (configuration not stated),Percent Effect,"30.3 µM, […]",42.8%
Cc1n[nH]c2ncc(CNC3CCCN(c4ncccn4)C3)cc12.Cl (configuration not stated),Percent Effect,"30.3 µM, […]",15.17%
Cc1cnc(N2CCn3c(CN4CCOCC4)nnc3C2)nc1.O=C(O)C(F)(F)F,Percent Effect,"30.3 µM, […]",30.81%
COC(=O)CNC(=O)Cn1ccc2ccc(F)cc21,Percent Effect,"30.3 µM, […]",14.64%
Cc1cc(Cl)cc(C)c1CNC1CCN(CC(=O)N(C)C)CC1,Percent Effect,"30.3 µM, […]",66.45%
CC(NC1CCN(CC(=O)N(C)C)CC1)c1cnn(C(C)C)c1 (configuration not stated),Percent Effect,"30.3 µM, […]",-44.29%
Cc1nc(-c2c(C)noc2C)cc(C2CCN(CC(=O)N(C)C)CC2)n1,Percent Effect,"30.3 µM, […]",31.09%
CC(C)Oc1cc(N2CCC(C(N)=O)CC2)nc(N)n1,Percent Effect,"30.3 µM, […]",14.18%
COc1ccc(C2CCCN2C(=O)c2cc3c([nH]c2=O)CCC3)cc1 (configuration not stated),Percent Effect,"30 µM, 30.03 µM",22.34%
O=C1CC2(CCSC2)C(=O)N1Cc1coc(-c2ccccc2)n1 (configuration not stated),Percent Effect,"30.3 µM, […]",4.889%
CNC(=O)N1CCCCC1CCNS(C)(=O)=O (configuration not stated),Percent Effect,"30.3 µM, […]",6.391%
Cc1nn(C)c(N(C)C)c1CNCc1ccccc1Cn1cncn1,Percent Effect,"30 µM, 30.03 µM",20.9%
Cc1ccc(C(C(=O)O)N2CCCN(Cc3ccccn3)CC2)c(F)c1 (configuration not stated),Percent Effect,"30.3 µM, […]",23.66%
Cc1cc(F)c(C(C(=O)O)N2CCN(Cc3ccccn3)CC2)cc1Cl (configuration not stated),Percent Effect,"30.3 µM, […]",5.04%
O=C(O)C(c1ccc(Cl)c(F)c1)N1CCN(Cc2ccccn2)CC1 (configuration not stated),Percent Effect,"30.3 µM, […]",61.2%
COCCC(=O)N1CCCC1c1nccc(C)n1 (configuration not stated),Percent Effect,"30.3 µM, […]",11.84%
Cl.Fc1ccc(F)c(CN2CCC(c3cc4ncccc4cn3)CC2)c1,Percent Effect,"30.3 µM, […]",33.05%
Cl.Fc1cccc(CN2CCC(c3cc4ncccc4cn3)CC2)c1F,Percent Effect,"30.3 µM, […]",51.12%
Fc1cc(F)cc(CN2CCC(c3cc4ncccc4cn3)CC2)c1,Percent Effect,"30.3 µM, […]",29.54%
Cn1nnnc1SCC(=O)N1CCN(C(=O)C2CC2c2cccs2)CC1 (configuration not stated),Percent Effect,"30.3 µM, […]",-0.756%
Cc1cnn(CCNCC(O)c2ccc3c(c2)OCCO3)c1 (configuration not stated),Percent Effect,"30.3 µM, […]",-28.04%
O[C@@H]1CN(CC2=Cc3cc(Cl)ccc3OC2)CC[C@H]1N1CCCCCC1,Percent Effect,"30.3 µM, […]",44.96%
CN1CCN([C@@H]2CCN(CC3=Cc4cc(Cl)ccc4OC3)C[C@H]2O)CC1,Percent Effect,"30.3 µM, […]",96.13%
CN1CCN([C@@H]2CCN(Cc3ccc4cc(F)ccc4n3)C[C@H]2O)CC1,Percent Effect,"30.3 µM, […]",33.38%
CNc1ncccc1C(=O)N1CCCC2(C1)C(=O)N(C)c1ccccc12 (configuration not stated),Percent Effect,"30.3 µM, […]",63.07%
Cc1c(O)cccc1C(=O)N1CCCC2(C1)C(=O)N(C)c1ccccc12 (configuration not stated),Percent Effect,"30.3 µM, […]",10.13%
CN1C(=O)C2(CCCN(C(=O)c3cccnc3O)C2)c2ccccc21 (configuration not stated),Percent Effect,"30.3 µM, […]",4.492%
O=C(NCC1(O)CCOc2ccccc21)Nc1ccccc1 (configuration not stated),Percent Effect,"30.3 µM, […]",35.58%
CN(CCO)C[C@@H]1CN(C(=O)c2cccc(OC(F)F)c2)C[C@@H]1CO,Percent Effect,"30.3 µM, […]",59.47%
COCCN(C)C[C@@H]1CN(C(=O)c2cccc(Cl)c2)C[C@@H]1CO,Percent Effect,"30.3 µM, […]",-8.073%
COCCN(C)C[C@@H]1CN(C(=O)c2cccc(C#N)c2)C[C@@H]1CO,Percent Effect,"30.3 µM, […]",-5.773%
COc1ccc(C(=O)N2CCCC2c2cnn(C)c2)cn1 (configuration not stated),Percent Effect,30 µM,3.221%
CN(Cc1ccco1)Cc1ccccc1CNC(=O)c1cnccn1,Percent Effect,"30.3 µM, […]",16.56%
CC(C)N(CCO)C(=O)c1cc(COc2ccc3c(c2)CCCC3)on1,Percent Effect,"30.3 µM, […]",15.58%
Cc1cnccc1NCCNC(=O)C1CCCN(Cc2ccco2)C1 (configuration not stated),Percent Effect,"30.3 µM, […]",54.03%
O=C(NCCCc1ccncc1)C1CCCN(Cc2ccco2)C1 (configuration not stated),Percent Effect,"30 µM, 30.03 µM",28.63%
O=C(NCCc1cccnc1)C1CCCN(Cc2ccco2)C1 (configuration not stated),Percent Effect,"30.3 µM, […]",-19.49%
CCN(C)c1ncnc2c1CCN(C(=O)c1cnccn1)CC2.O=C(O)C(F)(F)F,Percent Effect,"30.3 µM, […]",16.93%
Cc1ncoc1C(=O)N1C[C@H]2CCC[C@@]2(COCC2CCOCC2)C1,Percent Effect,"30 µM, 30.03 µM",24.66%
CN1C(=O)CCCC12CCCN(C(=O)c1cccc(C(F)(F)F)c1)C2 (configuration not stated),Percent Effect,"30.3 µM, […]",25.18%
CN(C)CCCNC(=O)C(c1cccc(F)c1)N(C)C (configuration not stated),Percent Effect,"30.3 µM, […]",17.93%
CN(C)CCNCCC(c1ccccc1)C1CCOC(C)(C)C1.O=C(O)C(=O)O (configuration not stated),Percent Effect,"30.3 µM, […]",94.59%
CCN(CC)CCNCC1CCOC(C)(C)C1 (configuration not stated),Percent Effect,"30.3 µM, […]",12.8%
CN(C)CCCNCCC(c1ccccc1)C1CCOC(C)(C)C1.O=C(O)C(=O)O (configuration not stated),Percent Effect,"30.3 µM, […]",97.24%
CC(CCc1ccccc1)NC(=O)CNCCCN(C)C.O=C(O)C(=O)O (configuration not stated),Percent Effect,"30.3 µM, […]",-24.91%
CN(C)CCNCC1CCOC(C)(C)C1 (configuration not stated),Percent Effect,"30.3 µM, […]",-2.235%
CN(C)CCNCCC(Cc1ccccc1)C1CCOC(C)(C)C1.O=C(O)C(=O)O (configuration not stated),Percent Effect,"30.3 µM, […]",11.95%
CN(C)CCCNCC1CCOC(C)(C)C1 (configuration not stated),Percent Effect,"30.3 µM, […]",10.54%
CN(C)CCCNCCC(Cc1ccccc1)C1CCOC(C)(C)C1.O=C(O)C(=O)O (configuration not stated),Percent Effect,"30.3 µM, […]",91.79%
